# Assay outcomes deposited in PubChem BioAssay by several laboratories.
# CYP2C9 inh: blockers of cytochrome P450 2C9 activity – biochemical, luminescence, ADME assay, primary screen | 96,000 compounds, 20% hits | P11712 | CYP2C9 Supersomes, luciferin-H conversion | inhibition, % at 5 µM;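 active means blocking of liver enzyme CYP2C9 beyond about 50% at 5 µM, limit read from the data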
# Target sequence (P11712 whole entry, looked up): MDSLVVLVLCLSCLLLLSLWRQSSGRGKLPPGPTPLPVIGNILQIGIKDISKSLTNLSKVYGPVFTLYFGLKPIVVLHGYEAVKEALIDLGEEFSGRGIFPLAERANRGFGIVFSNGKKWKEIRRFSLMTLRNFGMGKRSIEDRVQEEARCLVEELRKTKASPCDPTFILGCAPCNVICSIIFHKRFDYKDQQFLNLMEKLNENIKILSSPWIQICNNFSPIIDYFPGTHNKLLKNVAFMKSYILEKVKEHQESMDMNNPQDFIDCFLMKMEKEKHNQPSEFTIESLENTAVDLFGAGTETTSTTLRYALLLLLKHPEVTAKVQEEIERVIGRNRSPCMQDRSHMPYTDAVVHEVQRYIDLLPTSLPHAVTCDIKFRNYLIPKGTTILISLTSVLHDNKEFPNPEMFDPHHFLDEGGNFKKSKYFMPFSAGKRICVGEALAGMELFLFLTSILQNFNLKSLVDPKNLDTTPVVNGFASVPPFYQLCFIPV
# CYP2C9 act: human CYP2C9 activators, primary screen, biochemical, luminescence; activation factor at 5 µM; 96,000 compounds, 1.4% hits; recombinant CYP2C9, luciferin-H conversion; hits give high values; factor 1 = untreated enzyme, 0 = blocked; Cytochrome P450 2C9 (Homo sapiens), P11712;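 active means activation factor of 2 or more for CYP2C9 at a 5 µM dose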
# CYP2C19 activ: human CYP2C19 activators, primary screen, biochemical, luminescence; Cytochrome P450 2C19 (Homo sapiens), P33261; recombinant CYP2C19, luciferin-H EGE luminescence; hits give high values; 0 = fully inhibited enzyme, 1 = untreated enzyme; activation factor at 5 µM; 96,000 tested, under 10 active;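 active means activation factor of at least 2 at 5 µM in the primary screen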
# Cav32 inh: Cav3.2 calcium influx blockers – cell-based, Fluo-4 calcium fluorescence, FDSS, MLSMR library, primary screen | Cav3.2-expressing cells; hits give low values | B-score at 10 µM | 100,000 compounds, 4% hits;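 active means single-dose well whose peak fluorescence ratio is a statistical outlier from its plate by either plate-standardised score or position-corrected B-score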
# Pyk2 oligo antag: antagonists of Pyk2 self-association, primary screen, Q293 cells, FERM NanoBiT luminescence, HTS; Protein-tyrosine kinase 2-beta (Homo sapiens), Q14289; hits give low values; AID 1347419, 2020; z-score (the deposit names both 25 µM and 10 µM); 99,000 compounds, 0.83% hits;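 active means Z-score of -3 or lower, scaled per plate to the spread of control and sample wells; inactive means z-score above -3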;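 further: negative z-score means lost luminescence so less FERM oligomerization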
# CYP2C19 inhib: blockers of cytochrome P450 2C19 activity – biochemical, luminescence, ADME assay, primary screen; P33261; 96,000 compounds, 21% hits; inhibition, % at 5 µM; CYP2C19 Supersomes, luciferin-H EGE luminescence, 30 min;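 active means CYP2C19 inhibition above a set limit at 5 µM in the primary screen, cut at about 50% in these data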
# Numbers stand for hits; i = inactive; nt = no result shown. The list is not random: actives were taken first. Their share in the collection is about 27%.
SMILES,CYP2C9 inh,CYP2C9 act,CYP2C19 activ,Cav32 inh,Pyk2 oligo antag,CYP2C19 inhib
CCC(=O)N1CCc2cc(S(=O)(=O)NC(CC(C)C)C(=O)N3CCc4ccccc43)ccc21 (centres undefined),i,i,i,i,i,52.0
COc1ccc(CCN2C(=O)C(O)=C(C(=O)c3ccco3)C2c2cccs2)cc1OC (centres undefined),53,i,i,i,i,i
CCCn1c(SCC(=O)c2cc(C)c(C)cc2C)n[nH]c1=O,74,i,i,i,i,i
Cc1cc(NC(=O)CCC(=O)N(c2cccnc2)C(C(=O)NC2CCCC2)c2ccccc2F)no1 (centres undefined),nt,nt,nt,i,nt,nt
O=C(OCc1ccccc1)C1CCCN1C(=O)c1cccs1 (centres undefined),i,i,i,i,i,72.5
COC(=O)CN(C(=S)Nc1ccc(F)cc1)C1CC(=O)N(c2ccc(OC)cc2)C1=O (centres undefined),62.4,i,i,i,i,93.4
O=C(CCCn1c(=O)c2sccc2n(CC(=O)NCc2ccco2)c1=O)NCc1ccco1,i,i,i,i,i,i
CCCn1c(SCc2ccon2)nc2ccccc2c1=O,83,i,i,i,i,85
CCc1cccc(CC)c1NC(=O)CN1CCN(c2ccccc2)CC1,82.8,i,i,i,i,65.6
CCOC(=O)CN(C(=O)CSc1nnc2c(n1)[nH]c1ccccc12)c1ccccc1,i,i,i,i,i,81.4
O=C1C(=O)N(CNc2ccccn2)c2ccccc21,i,i,i,i,i,i
BrC(=C\c1ccccc1)/C=N/N1CCN(c2ccccn2)CC1,i,i,i,i,i,i
CC(C)(C)n1nnnc1CN(Cc1cccnc1)Cc1ccccc1Cl,i,i,i,i,i,88.1
COC(=O)c1c(-c2ccccc2)csc1NC(=O)c1ccco1,i,i,i,i,i,i
COCCN1C(=O)N[C@@H](c2ccccc2)[C@@H](C(=O)OC)[C@H]1C,nt,nt,nt,i,nt,nt
COCCNS(=O)(=O)c1ccc(OCC(=O)OC)c(Cl)c1,i,i,i,i,i,i
Cc1cccc(N(CC(=O)N2CCCC2)S(=O)(=O)c2ccccc2)c1C,i,i,i,i,i,i
COc1ccc(Cn2c(SCc3cc(C)ccc3C)nc3cc(OC)c(OC)cc3c2=N)cc1,56.4,i,i,i,i,i
COc1cccc(C(=O)Nc2nnc(-c3cccs3)s2)c1,70,i,i,i,i,i
CC(CCCC(C)(C)O)NCCO (centres undefined),i,i,i,i,i,i
CN(C)c1ccnc(-n2cccc2/C=N/OCc2cccc(F)c2)c1C#N,i,i,i,i,i,96.6
Cc1nn(C(C)C(=O)N2CCc3ccccc3C2)c(=O)c2cc3occc3n12 (centres undefined),i,i,i,i,i,52
CC(C)(C)c1ccc(OCCCC(=O)NC2=NCCS2)cc1,i,i,i,i,i,65
CSc1nc(C)cc(OCC#N)n1,i,i,i,i,i,i
CCOC(=O)c1c(-c2ccc(C)o2)csc1NC(=O)COC(=O)c1cccs1,nt,nt,nt,i,i,nt
SMILES,CYP2C9 inh,CYP2C9 act,CYP2C19 activ,Cav32 inh,Pyk2 oligo antag,CYP2C19 inhib
O=c1c2c3nc4ccccc4nc3n(/N=C/c3ccco3)c2ncn1CCC1=CCCCC1,57.9,i,i,i,i,54.7
CCOC(=O)C1=C(C)N=C2c3ccccc3C(=O)C2C1c1ccc(Cl)cc1 (centres undefined),i,i,i,i,i,i
CCC(C)n1c(C)nc2c(c1=O)c1nc3ccccc3nc1n2-c1ccc2c(c1)OCCO2 (centres undefined),i,i,i,nt,nt,i
Cc1cc(Br)cc2c(C(=O)Nc3c(C)n(C)n(-c4ccccc4)c3=O)cc(-c3cccs3)nc12,76.4,i,i,i,i,i
O=C(c1cccc(Cl)c1)N1CCN(C(=O)c2ccccc2F)CC1,54,i,i,i,i,66
Cc1cc(C)cc(OCC(=O)N2N=C(C(F)(F)F)CC2(O)C(C)(C)C)c1 (centres undefined),nt,nt,nt,-4.29,i,nt
CC1=C(C(=O)NC2CCC(C)CC2)C2(CCC(C)CC2)OC1=O (centres undefined),i,i,i,i,nt,i
Cn1cc(SCC(=O)Nc2ccc3c(c2)OCO3)c2ccccc21,65.1,i,i,i,nt,100.4
O=c1c(CN2CCN(Cc3ccccc3)CC2)coc2ccc(Cl)cc12,i,2.8,i,i,i,i
O=c1[nH]c2ccsc2c(=O)n1-c1ccc(F)cc1,i,i,i,i,i,i
C=CCc1cccc(CNc2c(C)n(C)n(-c3ccccc3)c2=O)c1O,i,i,i,-3.97,i,56.1
CNc1nc(-c2ccc(Cl)cc2)cs1,i,i,i,i,i,60
O=C(NC1CC1)C1=COCCO1,i,i,i,i,i,i
COc1cc(C2C(C#N)=C(N)OC3=C2C(=O)CC(C)(C)C3)c([N+](=O)[O-])cc1OC (centres undefined),i,i,i,nt,i,i
O=C(CSc1nnc(-c2c[nH]c3ccccc23)o1)N1CCCCC1,i,i,i,i,i,i
O=C(Nc1nnc(CC(c2ccccc2)c2ccccc2)s1)c1ccco1,i,i,i,i,i,i
CC(C)C(NC(=O)OC(C)(C)C)C(=O)N1CCCC1C(=O)NC(Cc1ccccc1)C(N)=O (centres undefined),i,i,i,i,i,i
CCc1nnc(NC(=O)Cn2nc(-c3ccccc3OC)ccc2=O)s1,63,i,i,i,i,i
O=C(NCc1cccnc1)c1cccc(S(=O)(=O)N2CCOCC2)c1,i,i,i,i,i,61
CC(C)CCN1C(=O)c2ccc(C(=O)NCC3CCCO3)cc2C1=O (centres undefined),81,i,i,i,i,79
O=C(Nc1ccc(OC(=O)c2ccco2)cc1)c1ccco1,nt,nt,nt,i,i,nt
O=C(c1ccccc1)N1CCN(c2ncnc3sc4c(c23)CCC4)CC1,83,i,i,i,i,92
CCNC(=O)/C=C1\NC(C)(C)Cc2c1ccc1ccccc21,90,i,i,i,i,83
O=C(NNC(=O)C1CCN(S(=O)(=O)c2ccc(Cl)cc2)CC1)c1ccccc1,nt,nt,nt,nt,i,nt
O=C(COCC(=O)Nc1cccc(C(F)(F)F)c1)Nc1cccc(C(F)(F)F)c1,i,i,i,i,i,84
CCCCNC(=O)CSc1nc2ccccc2c(=O)n1CC1COc2ccccc2O1 (centres undefined),i,i,i,i,i,70
